From PubChem
The sample as a whole holds a higher share of hits than the screen did.
ALOX12 inh: ALOX12 (human) lipoxygenase inhibition; hit rate 1.1% among 580,000; purified 12hLO, xylenol orange hydroperoxide absorbance; AID 1671190; Potency, µM (doses to about 108 µM), without a hit: at the highest dose activity change, negative = inhibition, hits mostly inhibitors; P18054; also: potency is read from the fitted curve at half-maximal effect
Target sequence (P18054 whole entry, looked up): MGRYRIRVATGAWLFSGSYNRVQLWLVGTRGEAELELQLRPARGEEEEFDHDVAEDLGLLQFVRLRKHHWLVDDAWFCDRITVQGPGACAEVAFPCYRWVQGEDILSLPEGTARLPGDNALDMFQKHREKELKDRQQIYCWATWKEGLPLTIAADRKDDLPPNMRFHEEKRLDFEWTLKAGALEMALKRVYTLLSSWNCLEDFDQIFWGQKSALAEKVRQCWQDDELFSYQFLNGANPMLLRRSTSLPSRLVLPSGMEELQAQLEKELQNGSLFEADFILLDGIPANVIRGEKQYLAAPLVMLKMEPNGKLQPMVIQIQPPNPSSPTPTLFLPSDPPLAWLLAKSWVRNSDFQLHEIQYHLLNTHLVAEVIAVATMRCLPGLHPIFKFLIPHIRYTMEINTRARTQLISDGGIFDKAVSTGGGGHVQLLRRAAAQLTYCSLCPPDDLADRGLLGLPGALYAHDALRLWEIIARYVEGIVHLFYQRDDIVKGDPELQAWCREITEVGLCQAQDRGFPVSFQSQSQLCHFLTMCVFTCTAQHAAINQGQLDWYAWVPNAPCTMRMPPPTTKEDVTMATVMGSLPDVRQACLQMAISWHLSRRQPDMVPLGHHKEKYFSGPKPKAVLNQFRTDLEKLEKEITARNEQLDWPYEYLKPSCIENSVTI
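Purified human 12hLO at 150 nM in 25 mM Hepes, 0.01% Triton X-100, pH 7.0, preincubated 15 min at room temperature with compound. Reaction started with 40 uM arachidonic acid, 30 min at room temperature. Hydroperoxide measured by Fe-xylenol orange, 573/405 nm absorbance ratio.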
IL-1B inflam inh: blocks inflammasome-driven IL-1 beta release. AID 743279. THP-1 LPS/ATP IL-1B secretion, AlphaLISA, 16 h; stronger effect = lower value. activity change, % at 57.5 µM. hit rate 4.7% among 360,000; in the data active = activity change below about -50%; inconclusive = mostly about -30% to -49%
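THP-1 cells pretreated 1 hr with compounds (up to 57.5 uM final), then stimulated with LPS (250 ng/mL final) plus ATP (1.25 mM final); secreted IL-1B measured by AlphaLISA after 16 hr, decreased signal indicating inhibition.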
TDP1 cell CPT: DT40-hTDP1 cell growth loss with CPT. chicken DT40 Tdp1-/-;hTDP1 cells + 20 nM CPT, ATP luminescence, 48 h. Potency, µM (highest dose often 46.2 µM), inactives show at the highest dose activity change, negative = growth inhibition, most hits filed as inhibitors. hit rate 12% among 420,000; also: potency is read from the fitted curve at half-maximal effect; nearly all actives have a fitted effect of over 55% in size
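Chicken DT40 Tdp1-/- cells complemented with human TDP1, 400 cells/well, exposed to compounds plus 20 nM camptothecin for at least 48 h at 37 C; viability read as ATP content by CellTiter-Glo luminescence.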
DT40 TDP1 no CPT: qHTS for Inhibitors of human tyrosyl-DNA phosphodiesterase 1 (TDP1): qHTS in cells in absence of CPT; hit rate 15% among 420,000; DT40 Tdp1-/- hTDP1 cells, no CPT, ATP luminescence, 48 h; AID 686978, 2013; Potency, µM (titrated, usually from 46.2 µM), inactives show at the top dose activity change, negative = growth inhibition, hits mostly inhibitors; also: potency is read from the fitted curve at half-maximal effect; nearly all actives have a fitted effect of over 55% in size
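Cells were dispensed at 400 per well, compounds added by pin tool, plates incubated ≥48 hr at 37 °C, then CellTiter-Glo added for 30 min at room temperature before luminescence reading. Line: DT40 Tdp1-/- complemented with hTDP1; camptothecin omitted.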
HT1080-NT tox: kills 2HG-producing HT-1080-NT fibrosarcoma cells; HT-1080-NT fibrosarcoma viability, CellTiter-Glo ATP luminescence, 48 h; Potency, µM (top dose mostly 46.1 µM), without a hit: at the highest dose activity, negative = less viability, usual class: cytotoxic; AID 686970; hit rate 1.6% among 360,000;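 also: NT is the 2HG producing partner of a matched IDH1 knockdown line; potency is read from the fitted curve at half-maximal effect; 0% = DMSO-treated cells and -100% = media-only wells without cells; nearly all actives have a fitted effect of over 55% in size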
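Read-out is CellTiter-Glo luminescence after 10 minutes at room temperature, following 48 hours' compound treatment of HT-1080-NT cells (750 cells/well, RPMI, 5% FBS, 37 degrees C).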
HT1080 IDH1KD tx: kills HT-1080 cells with IDH1 knockdown. HT-1080 IDH1 knockdown viability, ATP luminescence, 48 h. Potency, µM (highest dose often 46.1 µM), without a hit: at the highest dose activity, negative = toxicity, hits mostly cytotoxic. hit rate 2% among 360,000;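 also: potency is read from the fitted curve at half-maximal effect; 0% = DMSO wells and -100% = cell-free medium wells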
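IDH1KD HT-1080 cells, 750/well, RPMI + 5% FBS; compound pinned after 2 h settling; 48 h, 37 °C; CellTiter-Glo luminescence; % activity normalised to DMSO and no-cell wells; curves fitted, classed by r2 and efficacy.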
An asterisk follows results filed as active; ? = inconclusive; / = no result given; [ ] = dose if it differs, or a comment. Unless noted, calls follow the shape of the dose curve; as a rule, active = well fitted curve in the direction sought with a large enough effect; inconclusive = small, poorly fitted or top-dose-only effect, or another doubt; inactive = no such curve, though single readings can be large; an effect the other way counts as inactive or inconclusive. Unless noted, % is scaled to controls: 0 for no effect and ±100 for the full control effect.

SMILES	ALOX12 inh	IL-1B inflam inh	TDP1 cell CPT	DT40 TDP1 no CPT	HT1080-NT tox	HT1080 IDH1KD tx
CC(=O)N1CCN(c2ccc(NC(=O)c3ccccc3Cl)cc2)CC1	?	12	-7%	?	21%	11%
CN1C(=O)CCC2(CNC(=O)c3n[nH]c4ccccc34)CCC=C12 (configuration not stated)	26%	/	/	/	/	/
CC(C)(C)c1ccccc1OCCOCCNCc1ccccc1	-23%	-57*	16µM*	13µM*	-23%	?
CCOC(=O)c1ccc(NC(=O)Cn2nc(SC)c(S(=O)(=O)c3ccc(Cl)cc3)c2N)cc1	?	/	?	21µM*	/	/
COc1ccc2c(Sc3ccc(Cl)cc3)c(C(=O)NCCCN3CCCCC3)[nH]c2c1	?	/	23µM*	23µM*	/	/
CC(C(=O)Nc1ccc(O)cc1C(=O)O)N1C(=O)/C(=C\c2cccs2)SC1=S (configuration not stated)	32µM*	-2	-5%	-21%	2%	11%
Cc1ccc(C(=O)Nc2nnc(-c3ccncc3)o2)cc1	1%	2	?	?	-17%	-28%
N#Cc1c(Oc2ccccc2)cc(Oc2ccccc2)cc1SCc1ccccc1	4%	/	/	/	/	/
NC(=O)c1cc(Br)cc(C2CCCCC2)c1O	0%	-56*	8%	-21%	?	?
O=C(Cn1c(COc2ccccc2)nc2ccccc21)Nc1cc(Cl)cc(Cl)c1	?	7	18µM*	?	?	?
COc1ccc(NC(=O)c2cc(N3C(=O)C4C5CCC(C5)C4C3=O)ccc2Cl)c(OC)c1 (configuration not stated)	2%	-8	?	-57%	-16%	2%
CNC(=O)COc1coc(CN2CCN(c3ccc(F)cc3)CC2)cc1=O	6%	12	-2%	26%	13%	16%
CCCCn1c(=N)n(CCOc2ccccc2OC)c2ccccc21	-23%	/	2.9µM*	4.1µM*	/	/
O=C(Nc1ccc(Cl)c(-c2nc3ccccc3o2)c1)c1cc([N+](=O)[O-])ccc1N1CCOCC1	-10%	/	/	/	/	/
CCN(CC)S(=O)(=O)c1ccc(C)c(NC(=O)COc2ccc3c(C)cc(=O)oc3c2)c1	-4%	20	?	?	10%	10%
O=C(Nc1ccc2c(c1)N(S(=O)(=O)c1cccs1)CCC2)c1c(F)cccc1F	-3%	-8	?	16µM*	5%	3%
Cn1c(C(=O)Nc2ccc3c(c2)OCO3)cc2c(=O)n(C)c3ccccc3c21	-2%	0	-13%	?	19%	19%
CCCc1nc2c(=O)n(C)c(=O)nc-2n(C)n1	-28%	-106*	1.6µM*	1.2µM*	3.7µM*	2.1µM*
CC1(C)Cc2nc3sc4c(OCc5ccccc5)ncnc4c3cc2CO1	-21%	55	?	18µM*	10%	3%
COc1ccc(NC(=O)c2cccc(N3C(=O)C4CC=C(C)CC4C3=O)c2)c(OC)c1 (configuration not stated)	-19%	21	?	12µM*	3%	3%
Oc1ccc2ccccc2c1-c1sc(Nc2ccccc2)n[n+]1-c1ccc(F)cc1	?	8	?	16µM*	0%	-14%
Cc1cc(C)c(NC(=O)c2ccc3ccccc3n2)c(C)c1	-20%	/	/	/	/	/
C=CCn1c2ccccc2c(=O)c2cc(C#CC3(O)CCCCC3)ccc21	-8%	-57*	16µM*	18µM*	?	-27%
CCn1c(SCc2ccccc2Cl)nc(=O)c2c(C(=O)OC)cc(C3CC3)nc21	-17%	/	12µM*	16µM*	/	/
Oc1ccc(O)c(C=NNC(=S)NC2CC3CC2C2C=CCC32)c1 (configuration not stated)	?	69	18µM*	?	-3%	-27%
CC(C(=O)NC1CCCC1)N1CCN(Cc2ccc(C(F)(F)F)cc2)CC1 (configuration not stated)	26%	/	/	/	/	/
CCC/C(=N\NC(=O)Cc1ccc(Cl)c(Cl)c1)c1ccc(Cl)cc1	1%	/	/	/	/	/
